The results in this text go back to PubChem BioAssay (NCI).

About 79,000 compounds went through this panel and 15% of them were active in at least one assay; those are over-represented in the sample as a whole. Values without a mark were called inactive. The source made the active and inactive calls. Cut-off read from the data, not from the text of the source: active = growth inhibition above about 70%; inactive = the rest.

A short description of test [1]: NCI Yeast Anticancer Drug Screen. Data for the rad50 strain (AID 155).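 Note: 0% = growth of vehicle-only cultures of the same strain.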 To be noted: S. cerevisiae rad50 strain growth inhibition, active compounds read high. In outline:
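A DNA repair-deficient yeast mutant serves as the test organism; compound-induced growth inhibition is calculated against vehicle-treated cells.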

The nature of test [2]: NCI Yeast Anticancer Drug Screen. Data for the mec2-1 strain (AID 157). The following applies: S. cerevisiae mec2-1 strain, active compounds read high. The gist of the method:
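Strain: mec2-1 (DNA repair/cell cycle alteration). Compound exposure, then growth measured; inhibition expressed relative to vehicle.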

Test [3] in a line: NCI Yeast Anticancer Drug Screen. Data for the sgs1 mgt1 strain (AID 161).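 Note: 0% = growth of cultures given vehicle only.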 To be noted: S. cerevisiae sgs1 mgt1 strain, active compounds read high. In outline: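 Mutant yeast exposed to compound; growth scored against vehicle-only wells.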
A short description of test [4]: NCI Yeast Anticancer Drug Screen. Data for the cln2 rad14 strain (AID 165).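 Note: 0% = growth equal to vehicle treated cultures.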 The following applies: S. cerevisiae cln2 rad14 strain, active compounds read high. In outline: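 Compounds are applied to the cln2 rad14 yeast strain, and growth is then compared with that of vehicle-treated cultures to give inhibition.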
The nature of test [5]: NCI Yeast Anticancer Drug Screen. Data for the bub3 strain (AID 167). To be noted: S. cerevisiae bub3 mutant strain, active compounds read high. In outline: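 Inhibition values come from growth of compound-treated mutant yeast normalised to vehicle-treated controls.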
The nature of test [6]: NCI Yeast Anticancer Drug Screen. Data for the mlh1 rad18 strain (AID 175). To be noted: S. cerevisiae mlh1 rad18 strain growth inhibition, active compounds read high. In outline: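 Read-out is yeast growth inhibition, calculated against vehicle-only controls. The compound was applied to a strain engineered with DNA damage repair alterations.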
[7] abbreviates: at 5.0 µM (retest, dose inferred, filed as 0.5).
Setting [8] is: at 50.0 µM (retest, dose inferred, filed as 5.0).

Take `COc1cc(C=Nc2ccc(Cl)cc2)ccc1OC(=O)c1ccccc1`: the growth inhibition in test [1] (setting [7]) was 6%; in test [1] (setting [8]), -8%; in test [1] (at 50.0 µM) it was 18%; in test [2] (setting [7]), -6%; in test [2] (setting [8]) it was -5%; in test [2] (at 50.0 µM), -37%. For the same compound, the growth inhibition in test [3] (setting [7]) is -2%; in test [3] (setting [8]), -1%; in test [3] (at 50.0 µM), -3.8%; in test [4] (setting [7]) it was 26%; in test [4] (setting [8]), 21%; in test [4] (at 50.0 µM), 7.55%. For the same compound, the growth inhibition in test [5] (setting [7]) is 27%; in test [5] (setting [8]) it was 30%; in test [5] (at 50.0 µM) it was -6.5%; in test [6] (setting [7]) it was 3%; in test [6] (setting [8]), -18%; in test [6] (at 50.0 µM), 11.1%.

With `Nc1ccc(O)c2c1C(=O)c1ccccc1C2O` (stereo not given), the growth inhibition was -9% in test [1] (setting [7]); 96% (active) in test [1] (setting [8]); 94.8% (active) in test [1] (at 50.0 µM); 4% in test [2] (setting [7]); 95% (active) in test [2] (setting [8]); 78.9% (active) in test [2] (at 50.0 µM). Further, the growth inhibition was 32% in test [3] (setting [7]); 97% (active) in test [3] (setting [8]); 83.8% (active) in test [3] (at 50.0 µM); -10% in test [4] (setting [7]); 78% (active) in test [4] (setting [8]); 54.8% in test [4] (at 50.0 µM). The growth inhibition in test [5] (setting [7]) is 19%; in test [5] (setting [8]), 96% (active); in test [5] (at 50.0 µM), 81.5% (active); in test [6] (setting [7]), 28%; in test [6] (setting [8]), 98% (active); in test [6] (at 50.0 µM), 94.5% (active).

For the compound `CCCCCCCCCCCCCCCCCC[n+]1ccc(C(C)CC)cc1` (stereo not given), the growth inhibition in test [1] (setting [7]) was 1%; in test [1] (setting [8]) it was 96% (active); in test [1] (at 50.0 µM) it was 99.3% (active); in test [2] (setting [7]), 12%; in test [2] (setting [8]), 98% (active); in test [2] (at 50.0 µM), 99.6% (active). For the same compound, the growth inhibition was 18% in test [3] (setting [7]); 97% (active) in test [3] (setting [8]); 99.2% (active) in test [3] (at 50.0 µM); 16% in test [4] (setting [7]); 87% (active) in test [4] (setting [8]); 99.1% (active) in test [4] (at 50.0 µM). For the same compound, the growth inhibition in test [5] (setting [7]) was 29%; in test [5] (setting [8]), 96% (active); in test [5] (at 50.0 µM), 99.2% (active); in test [6] (setting [7]), 6%; in test [6] (setting [8]), 97% (active); in test [6] (at 50.0 µM), 99.2% (active).

As for `CC(=O)OC1CCCCCCCCCCC12OCCO2` (stereo not given), the growth inhibition in test [1] (setting [7]) was 23%; in test [1] (setting [8]), 96% (active); in test [1] (at 50.0 µM) it was 30%; in test [2] (setting [7]), 5%; in test [2] (setting [8]), 98% (active); in test [2] (at 50.0 µM), 63%. The growth inhibition in test [3] (setting [7]) is 20%; in test [3] (setting [8]), 99% (active); in test [3] (at 50.0 µM), 73.5% (active); in test [4] (setting [7]), 1%; in test [4] (setting [8]), 96% (active); in test [4] (at 50.0 µM), 63.6%. The growth inhibition is 1% in test [5] (setting [7]); 96% (active) in test [5] (setting [8]); 83% (active) in test [5] (at 50.0 µM); 10% in test [6] (setting [7]); 96% (active) in test [6] (setting [8]); 92% (active) in test [6] (at 50.0 µM).

On to `CCOc1c(N=Nc2ccccc2OC)c(-c2ccccc2)nn1C(N)=S`, for which the growth inhibition in test [1] (setting [7]) is 10%; in test [1] (setting [8]), 38%; in test [1] (at 50.0 µM), 67%; in test [2] (setting [7]), 1%; in test [2] (setting [8]) it was 35%; in test [2] (at 50.0 µM), 63%. Besides, the growth inhibition is 26% in test [3] (setting [7]); 61% in test [3] (setting [8]); 76.1% (active) in test [3] (at 50.0 µM); -8% in test [4] (setting [7]); 20% in test [4] (setting [8]); 44% in test [4] (at 50.0 µM). The growth inhibition in test [5] (setting [7]) is -1%; in test [5] (setting [8]), 29%; in test [5] (at 50.0 µM) it was 26.8%; in test [6] (setting [7]) it was 2%; in test [6] (setting [8]) it was 39%; in test [6] (at 50.0 µM) it was 53.4%.

With `CC(C)=CCC/C(=C/CC/C(C)=C/CCc1ccoc1)C(=O)O`, the growth inhibition is -5% in test [1] (setting [7]); 20% in test [1] (setting [8]); 72.8% (active) in test [1] (at 50.0 µM); 3% in test [2] (setting [7]); 26% in test [2] (setting [8]); 44.1% in test [2] (at 50.0 µM). Further, the growth inhibition in test [3] (setting [7]) was -9%; in test [3] (setting [8]), 41%; in test [3] (at 50.0 µM), 59.4%; in test [4] (setting [7]), 17%; in test [4] (setting [8]) it was 73% (active); in test [4] (at 50.0 µM), 42.7%. The growth inhibition was -9% in test [5] (setting [7]); 64% in test [5] (setting [8]); 53% in test [5] (at 50.0 µM); 2% in test [6] (setting [7]); 35% in test [6] (setting [8]); 62.3% in test [6] (at 50.0 µM).

As for `O=C(Nc1ccccc1Cl)c1cccnc1`, the growth inhibition in test [1] (setting [7]) is -146%; in test [1] (setting [8]), -174%; in test [1] (at 50.0 µM), 6.55%; in test [2] (setting [7]) it was -48%; in test [2] (setting [8]) it was -56%; in test [2] (at 50.0 µM) it was 14.8%. In addition, the growth inhibition in test [3] (setting [7]) is -56%; in test [3] (setting [8]) it was -70%; in test [3] (at 50.0 µM) it was 9.25%; in test [4] (setting [7]) it was -48%; in test [4] (setting [8]), -63%; in test [4] (at 50.0 µM), 51.6%. Further, the growth inhibition in test [5] (setting [7]) was -63%; in test [5] (setting [8]), -81%; in test [5] (at 50.0 µM) it was -7.4%; in test [6] (setting [7]) it was -112%; in test [6] (setting [8]), -123%; in test [6] (at 50.0 µM) it was 4.45%.

Turning to `CCCCCCCCCCCCCCCC[N+](C)(C)CCCCCC(=O)OC`, the growth inhibition is 99% (active) in test [1] (setting [7]); 99% (active) in test [1] (setting [8]); 98.9% (active) in test [1] (at 50.0 µM); 100% (active) in test [2] (setting [7]); 100% (active) in test [2] (setting [8]); 99.1% (active) in test [2] (at 50.0 µM). In addition, the growth inhibition in test [3] (setting [7]) is 100% (active); in test [3] (setting [8]), 100% (active); in test [3] (at 50.0 µM), 99% (active); in test [4] (setting [7]), 99% (active); in test [4] (setting [8]), 99% (active); in test [4] (at 50.0 µM), 97.4% (active). Besides, the growth inhibition in test [5] (setting [7]) is 100% (active); in test [5] (setting [8]) it was 100% (active); in test [5] (at 50.0 µM), 98.5% (active); in test [6] (setting [7]), 100% (active); in test [6] (setting [8]) it was 100% (active); in test [6] (at 50.0 µM) it was 98.7% (active).

On to `N#CCCN(C(=S)Nc1cccc(C(F)(F)F)c1)C1CCCCC1`, for which the growth inhibition is -1% in test [1] (setting [7]); 69% in test [1] (setting [8]); 75.3% (active) in test [1] (at 50.0 µM); 3% in test [2] (setting [7]); 87% (active) in test [2] (setting [8]); 75% (active) in test [2] (at 50.0 µM). Besides, the growth inhibition is -1% in test [3] (setting [7]); 87% (active) in test [3] (setting [8]); 82.4% (active) in test [3] (at 50.0 µM); -1% in test [4] (setting [7]); 46% in test [4] (setting [8]); 41.1% in test [4] (at 50.0 µM). Also, the growth inhibition was 1% in test [5] (setting [7]); 81% (active) in test [5] (setting [8]); 76.2% (active) in test [5] (at 50.0 µM); 1% in test [6] (setting [7]); 89% (active) in test [6] (setting [8]); 61.2% in test [6] (at 50.0 µM).

On to `CCOc1nc(N)nc(C)c1N=Nc1ccc(Cl)cc1Cl`, for which the growth inhibition in test [1] (setting [7]) was 10%; in test [1] (setting [8]) it was 92% (active); in test [1] (at 50.0 µM), 72.8% (active); in test [2] (setting [7]), 0%; in test [2] (setting [8]), 50%; in test [2] (at 50.0 µM), 16.9%. Also, the growth inhibition is 5% in test [3] (setting [7]); 88% (active) in test [3] (setting [8]); 22.4% in test [3] (at 50.0 µM); 15% in test [4] (setting [7]); 77% (active) in test [4] (setting [8]); 36.4% in test [4] (at 50.0 µM). For the same compound, the growth inhibition in test [5] (setting [7]) is 5%; in test [5] (setting [8]) it was 94% (active); in test [5] (at 50.0 µM), 73.8% (active); in test [6] (setting [7]), 14%; in test [6] (setting [8]), 97% (active); in test [6] (at 50.0 µM), 45%.
